Bioassay records (PubChem BioAssay)
Hits are enriched below; roughly 21% of the tested compounds scored in any of these assays.
Pf growth 48h: inhibits P. falciparum growth in the first generation, 48 h; P. falciparum luciferase growth in erythrocytes, 48 h; Potency, µM (highest dose often 28.7 µM), usual class: inhibitors; 310,000 tested, 5.9% active
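In quantitative HTS format, infected erythrocytes bearing luciferase-reporter parasites were treated for a single generation at 37 C. Luminescence after adding detection reagent served as the growth measure.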
FBPA Giardia inh: blocks Giardia fructose-bisphosphate aldolase activity. Potency, µM (top dose mostly 59.6 µM), most hits filed as inhibitors. A8B2U2. purified Giardia FBPA. 290,000 tested, 0.71% active; note: nearly all actives have a fitted effect of over 55% in size
Target sequence (A8B2U2 whole entry, looked up): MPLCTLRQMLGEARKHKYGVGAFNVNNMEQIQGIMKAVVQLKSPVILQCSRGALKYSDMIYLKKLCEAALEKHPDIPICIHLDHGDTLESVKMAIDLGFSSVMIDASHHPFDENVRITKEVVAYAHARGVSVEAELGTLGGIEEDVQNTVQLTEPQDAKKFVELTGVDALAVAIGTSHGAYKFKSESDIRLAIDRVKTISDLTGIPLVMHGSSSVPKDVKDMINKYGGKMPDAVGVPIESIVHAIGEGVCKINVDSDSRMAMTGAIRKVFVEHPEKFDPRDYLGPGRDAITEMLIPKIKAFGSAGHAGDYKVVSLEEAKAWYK
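40 nM FBPA preincubated 10 min at RT with compound (up to 57.5 uM final), then substrate plus GAPDH/TPI/NAD/arsenate coupling and diaphorase/resazurin added. Fluorescence read after 20 min at RT, 525/598 nm.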
Shiga toxin inh: inhibitors of Shiga toxin in Vero cells; Vero cells, Shiga toxin protein synthesis inhibition reporter; 290,000 tested, 9.2% active; AID 2315; inhibition, % at 38.7 µM; in the data active = inhibition mostly above about 28%, no sharp cut-off; inactive = mostly below about 43%
Cycloheximide cs: counter-screen for Shiga toxin inhibitors: cycloheximide protein synthesis inhibition | cell reporter, cycloheximide protein synthesis inhibition counterscreen | max response, % | 300,000 tested, 12% active | AID 2314; in the data active = max response mostly above about 13%, no sharp cut-off; inactive = mostly below about 14%; note: read at 38.3 µM for the half of the compounds with a filed dose
Pf growth 96h: P. falciparum growth inhibition at 96 hours | AID 504834 | 320,000 tested, 6.9% active | Potency, µM (titrated, usually from 28.7 µM), hits mostly inhibitors | P. falciparum luciferase reporter growth, 96 h
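Erythrocytes infected with luciferase-expressing P. falciparum were dispensed at 2% hematocrit and 0.05% parasitemia (final), then incubated with compounds 96 hours at 37 C in 5% CO2. Luminescence after detection reagent addition reported growth.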
NS1 function inh: blocks influenza NS1 protein function; Potency, µM (highest dose often 46.1 µM); 270,000 tested, 0.4% active; calls by dose curve; note: actives are rising curves; nearly all actives have a fitted effect of over 50% in size
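A cell-based growth assay was used: compounds that relieve NS1-induced slow growth of budding yeast raise OD600. Assay medium was yeast nitrogen base with ammonium sulphate and -URA supplement, pH 6.0, with 2% galactose.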
Large screens that a line does not name were inactive. Unless noted, calls come from the whole dose curve; as a rule, active = well fitted curve in the direction sought with a large enough effect; inconclusive = small, poorly fitted or top-dose-only effect, or another doubt; inactive = no such curve, though single readings can be large; an effect the other way counts as inactive or inconclusive.

O=C(NCc1ccccc1)c1cccnc1	none
Cc1ccc2c(c1)C(c1ccccc1)=NCC(=O)N2	none
O=C(CCNS(=O)(=O)c1ccc(Br)cc1)N1CCN(c2ccccc2O)CC1	Pf growth 48h 10µM, Pf growth 96h inconclusive (no result: FBPA Giardia inh, Shiga toxin inh, Cycloheximide cs, NS1 function inh)
COc1ccc(CCNC(=O)CCCCCN2C(=O)[C@@H]3Cc4ccccc4CN3C2=O)cc1OC	Pf growth 48h inconclusive, Pf growth 96h inconclusive (no result: FBPA Giardia inh)
Cn1nc(C(C)(C)C)cc1NC(=O)Nc1cc(Cl)cc(Cl)c1	Pf growth 48h inconclusive, Pf growth 96h inconclusive
C#CCOCCOCCOCCNc1nc(N2CCOCC2)nc(N2CCN(C(=O)[C@H]([C@@H](C)O)n3cc(CCCCN)nn3)CC2)n1	FBPA Giardia inh inconclusive, Pf growth 96h inconclusive
Cc1ccccc1Nc1nc2ccccc2s1	Shiga toxin inh 135.1, Cycloheximide cs 66.4
C=CCN(CC=C)C(=O)Nc1ccc2nc(C)sc2c1	Pf growth 96h inconclusive
Cn1nc(-c2ccccc2)nc1-c1ccccc1	none (no result: FBPA Giardia inh, Shiga toxin inh, Cycloheximide cs, NS1 function inh)
O=C(Nc1nnc(SCCN2CCOCC2)s1)C1CC(=O)N(c2ccc(F)cc2)C1 (stereo not given)	Pf growth 48h inconclusive, Pf growth 96h inconclusive (no result: FBPA Giardia inh)
CCCn1c(O)c(N=Nc2ccc3ccccc3n2)c2ccccc21	Shiga toxin inh 42, Cycloheximide cs 30
C[C@H]1C2C=C[C@H]1[C@@H](C(=O)O)[C@@H]2c1c2ccc(=O)c(O)c-2oc2c(O)c(O)ccc12	none (no result: Pf growth 48h, FBPA Giardia inh, Shiga toxin inh, Cycloheximide cs, Pf growth 96h)
CCCCCCCCn1c(N2CCN(c3cccc(Cl)c3)CC2)nc2c1c(=O)[nH]c(=O)n2C	none (no result: Pf growth 48h)
CCOc1ccccc1C(=O)Nc1cc(C(=O)NCCc2ccccc2)ccc1Cl	Pf growth 48h inconclusive, Pf growth 96h inconclusive
Cc1cc(C(=O)CSc2nnc(N)s2)c(C)n1Cc1ccco1	Shiga toxin inh 57, Cycloheximide cs 39 (no result: NS1 function inh)
O=C(O)[C@H]1CCCC[C@@H]1c1c2ccc(=O)c(O)c-2oc2c(O)c(O)ccc12	none (no result: Pf growth 48h, FBPA Giardia inh, Shiga toxin inh, Cycloheximide cs, Pf growth 96h)
C#CCOCCOCCOCCNc1nc(N2CCN(C(=O)[C@H]([C@@H](C)CC)n3cc([C@@H](N)CC(C)C)nn3)CC2)nc(N2CCN(C(=O)[C@H](Cc3cc4ccccc4[nH]3)n3cc([C@@H](N)C(C)CC)nn3)CC2)n1 (stereo not given in full)	Pf growth 48h 4.7µM, Pf growth 96h 1.2µM
COc1ccc(-n2c3c(c(=O)[nH]c2=O)C(NC(C)=O)(C(F)(F)F)C(=O)N3)cc1 (stereo not given)	none (no result: NS1 function inh)
COc1ccc(C(OCC(O)CNCCc2ccccc2)c2ccc(OC)cc2)cc1 (stereo not given)	Pf growth 48h 9.28µM, FBPA Giardia inh inconclusive, Pf growth 96h 4.15µM
CCOc1ccc(NC(=O)CN(C)Cc2cc(=O)n3c(-c4ccccc4)csc3n2)cc1OCC	Pf growth 48h inconclusive, Pf growth 96h inconclusive (no result: NS1 function inh)
N#CCSc1ccccc1NC(=O)COC(=O)CCN1C(=O)C2CC=CCC2C1=O (stereo not given)	none (no result: FBPA Giardia inh, Shiga toxin inh, Cycloheximide cs, NS1 function inh)
N#C/C(=C\c1ccccc1[N+](=O)[O-])C(=O)NCc1ccccc1	Pf growth 48h 15µM, Pf growth 96h inconclusive
Oc1ccc(Cl)cc1CNCc1ccc(F)cc1	Pf growth 48h 5.2µM, Pf growth 96h 5.2µM (no result: FBPA Giardia inh, Shiga toxin inh, Cycloheximide cs, NS1 function inh)
Clc1ccc(-c2nn3c(C4COc5ccccc5O4)nnc3s2)cc1 (stereo not given)	Cycloheximide cs 20.0, Pf growth 96h inconclusive
Cc1cccc(/C=N/NC(=O)c2ccccc2OCc2cccc(Br)c2)n1	Pf growth 48h 15µM, Pf growth 96h inconclusive
Cc1cc(C)c(C)c(OCC(=O)O/N=C(\N)c2cccnc2)c1	Pf growth 96h inconclusive
COCCCNc1ncnc2ccc(C)cc12	Shiga toxin inh 39.2, Cycloheximide cs 14.6, Pf growth 96h inconclusive
NC(=O)Cc1nc(-c2ccccc2)cs1	Pf growth 96h inconclusive
CCOc1ccc(NC(=O)CN(C)C(=O)c2n[nH]c(=O)c3ccccc23)cc1OCC	Pf growth 48h inconclusive (no result: FBPA Giardia inh, Shiga toxin inh, Cycloheximide cs, NS1 function inh)
O=C(c1ccc(F)cc1)N1CCN(Cc2ccccc2)CC1	FBPA Giardia inh inconclusive
CCCCN(CC)c1nc(C)nc2c1c(C)c(C)n2-c1c(C)cc(C)cc1C	none (no result: Pf growth 48h, Pf growth 96h, NS1 function inh)
O=C(CSc1nnc(CNC(=O)c2cccs2)o1)Nc1ccccc1F	Pf growth 96h inconclusive (no result: FBPA Giardia inh)
Nc1c(-c2ccccc2)cnc2c(-c3ccccc3)cnn12	Shiga toxin inh 130, Cycloheximide cs 52
O=C(NN1CCCCC1)c1cccc(COc2ccc(Cl)cc2)c1	Shiga toxin inh 90, Cycloheximide cs 76
O=C(CNC(=O)c1ccccc1)NCC(O)c1ccc([N+](=O)[O-])cc1 (stereo not given)	none
COC(=O)C1=C(C)NC(=S)NC1c1ccc(OCC(=O)N2CCCCC2)c(OC)c1 (stereo not given)	Pf growth 48h inconclusive (no result: FBPA Giardia inh)
CCN(CC)CCn1c(NC(=O)c2ccccc2O)nc2ccccc21	Cycloheximide cs 26 (no result: Shiga toxin inh)
CCCN1C(=O)/C(=C2\SC(N3CCCCC3)=NC2=O)c2ccccc21	Pf growth 48h inconclusive, Shiga toxin inh 68.1, Cycloheximide cs 46.1, Pf growth 96h inconclusive
Cc1cc(NC(=O)Cn2c(=O)c3c(ncn3CCC(C)C)n(Cc3ccccc3)c2=O)no1	Pf growth 48h 3.3µM
